Measurements from PubChem BioAssay AID1259418 (Broad Institute, 2018).
Screen size: about 3,400 compounds; about 840 (25%) were called active. About 11% were inconclusive and are not listed. Only a sample is shown. Measured potencies and affinities stand elsewhere. A number with no mark means an inactive call.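 Rule for the calls: active = fitted half-maximal concentration of signal decrease at or below twice the sample's top tested concentration; inconclusive = flat curve between -70 and -30 percent, or poor fit; inactive = flat within 30 percent, signal rise, or potency above limit.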

Experiment: inhibitors of Toxoplasma growth in IFN-γ-primed HeLa – cell-based, ME49Luc, luciferase, 72 h, dose response (AID 1259418)
Conditions: T. gondii ME49Luc in IFN-y HeLa, hits give low values, -100% = high-dose IFN-γ control wells; at 19.5 µM unless noted

**Q.** Which max activity does the source give for `COC(=O)c1ccc(NC(=O)Nc2ccc(-c3nc(-c4ccc(C)cc4C)co3)cc2)cc1` here?
**A.** 12.9% [at 0.68 µM]

**Q.** For `CN(C)c1cccc(C(=O)N2CSC[C@@H]2C(=O)NCCc2csc(-c3ccccc3)n2)c1`, which max activity is on record?
**A.** 9.09% [at 0.16 µM]

**Q.** With `CCOC(=O)c1ccc(NC(=O)CN2CCC3(CC2)N=C(c2ccccc2)C(=O)N3)cc1` as the molecule, how does the max activity read?
**A.** 23.6%

**Q.** For `COc1ccc(-c2nc(CN(c3ccc(OC)cc3)S(=O)(=O)c3ccccc3C)c(C)o2)cc1`, which max activity is on record?
**A.** 2.45%

**Q.** With `Cc1oc(-c2ccccc2)nc1Cn1nnc(-c2nc(-c3ccc(OC(C)C)cc3)no2)c1C` as the molecule, how does the max activity read?
**A.** -7.48% [at 5 µM]

**Q.** With `CCc1nc(OCC(=O)Nc2ccccc2Br)c2ccccc2n1` as the molecule, how does the max activity read?
**A.** 18.5% [at 0.68 µM]

**Q.** With `O=C(NCCc1csc(-c2ccccc2)n1)[C@H]1CSCN1S(=O)(=O)c1ccccc1F` as the molecule, how does the max activity read?
**A.** 11.9% [at 0.16 µM]

**Q.** With `O=C(Nc1ccccc1)[C@@H]1[C@@H](CO)[C@@H]2Cn3c(ccc(C4=CCCCC4)c3=O)[C@@H]2N1Cc1cocn1` as the molecule, how does the max activity read?
**A.** 31.9%

**Q.** For `Cc1cccc(-c2noc(-c3nnn(Cc4nc(-c5cccc(C)c5)oc4C)c3C)n2)c1`, which max activity is on record?
**A.** 17.9%

**Q.** For `Cc1ccc(-c2coc(-c3ccc(NC(=O)NCCc4ccccc4)cc3)n2)c(C)c1`, which max activity is on record?
**A.** 27.7% [at 0.35 µM]

**Q.** With `Cc1ccc(NC(=O)CN2CCC3(CC2)N=C(c2cccc(F)c2)C(=O)N3)cc1C` as the molecule, how does the max activity read?
**A.** -21.1%

**Q.** For `CCOc1ccc(NC(=O)N2CCN(Cc3nc(-c4ccccc4C)oc3C)CC2)cc1`, which max activity is on record?
**A.** -9.52%

**Q.** For `Cc1nc(OCC(=O)Nc2ccc(C(C)C)cc2)c2ccccc2n1`, which max activity is on record?
**A.** 15.7% [at 1.35 µM]

**Q.** For `CC(C)CCNC(=O)CC1Nc2c3ccccc3nc(=S)n2C1=O` (configuration not stated), which max activity is on record?
**A.** 41.3%

**Q.** For `CCOc1ccccc1NC(=O)CN1CCC2(CC1)N=C(c1cccc(Cl)c1)C(=O)N2`, which max activity is on record?
**A.** 5.75%

**Q.** With `COc1ccccc1-c1nc(Cn2nnc(-c3nc(-c4cccc(F)c4)no3)c2C)c(C)o1` as the molecule, how does the max activity read?
**A.** -3.46% [at 1.35 µM]

**Q.** With `Cc1ccc(-c2nc(Cn3nnc(-c4nc(-c5cccc(C)c5)no4)c3C)c(C)o2)cc1` as the molecule, how does the max activity read?
**A.** -13% [at 5 µM]

**Q.** For `O=C(NC1CCCCC1)N1C[C@@H]2N[C@H](C1)C2c1ccc(-c2ccc(F)cc2)cc1` (some centres not stated), which max activity is on record?
**A.** 23.1% [at 10 µM]

**Q.** Which max activity does the source give for `CCCNC(=O)N1CCc2nc(-c3ccc(OC)cc3)sc2C1` here?
**A.** 12.7% [at 10 µM]

**Q.** Which max activity does the source give for `Cc1ccccc1-c1ccc(C2[C@@H]3CN(C(=O)C4CCOCC4)C[C@H]2N3)cc1` (some centres not stated) here?
**A.** 20.5%

**Q.** With `Cc1ccc(NC(=O)COc2nc(C)nc3ccccc23)c(C)c1` as the molecule, how does the max activity read?
**A.** 13.8% [at 0.68 µM]

**Q.** For `COc1ccc(-c2nc(Nc3ccc(F)c(Cl)c3)c3ccccc3n2)cc1`, which max activity is on record?
**A.** 19.7%

**Q.** With `CO[C@H]1CCN(c2ccc(C)nn2)[C@H]1Cc1cnn(C)c1` as the molecule, how does the max activity read?
**A.** -9.84% [at 1.2 µM]

**Q.** For `Cc1nc(-c2ccc(F)cc2)sc1-c1ccc(SCc2ccccc2Cl)nn1`, which max activity is on record?
**A.** 10% [at 0.16 µM]

**Q.** For `Cc1ccc(-c2nc(Cn3nnc(-c4nc(-c5ccccc5Cl)no4)c3C)c(C)o2)cc1`, which max activity is on record?
**A.** -11.4% [at 2.6 µM]

**Q.** Which max activity does the source give for `CC(CCc1ccccc1)Nc1nc(-c2ccc(Cl)cc2)nc2ccccc12` (configuration not stated) here?
**A.** -14.3% [at 5 µM]

**Q.** For `COc1ccc(-c2nc(N3CCN(c4cccc(C)c4C)CC3)c3ccccc3n2)cc1`, which max activity is on record?
**A.** 17%

**Q.** For `CCCNC(=O)N1CCc2nc(-c3ccc(C)cc3)sc2C1`, which max activity is on record?
**A.** -30.1% [at 0.16 µM]

**Q.** For `Cc1ccc(-c2nc3c(s2)CN(C(=O)NCc2ccccc2)CC3)cc1`, which max activity is on record?
**A.** -24.6% [at 0.35 µM]

**Q.** Which max activity does the source give for `O=C(Nc1ccc(-c2nc(-c3ccccc3)co2)cc1)c1ccccc1F` here?
**A.** -7.4% [at 10 µM]

**Q.** With `COCCN1C(=O)CCC12CCC(NC(=O)c1cc(C)on1)CC2` (configuration not stated) as the molecule, how does the max activity read?
**A.** 12.8%

**Q.** Which max activity does the source give for `Cc1cc(C)cc(S(=O)(=O)N2CCC3(CC2)NCCN=C3NC2CCCC2)c1` here?
**A.** 8.57% [at 0.35 µM]

**Q.** For `Cc1ccc(S(=O)(=O)N2CCC3(CC2)NCCN=C3NC2CCCC2)cc1C`, which max activity is on record?
**A.** 15.2% [at 1.35 µM]

**Q.** Which max activity does the source give for `Cc1cc(C)c(S(=O)(=O)N2CCC3(CC2)NCCN=C3NC2CCCC2)cc1C` here?
**A.** -17.7%

**Q.** Which max activity does the source give for `CCOc1ccc(-c2ccc(OCCNC(=O)c3sc(-c4ccccc4)nc3C)nn2)cc1` here?
**A.** 10.6%

**Q.** Which max activity does the source give for `O=C(CCn1cnc2cc(-c3noc(Cc4c[nH]c5ccccc45)n3)ccc21)N1CCCC1` here?
**A.** 27.3%

**Q.** With `CCCC(=O)Nc1ccc(-c2nc(-c3ccc(C)cc3C)co2)cc1` as the molecule, how does the max activity read?
**A.** -18.1% [at 1.35 µM]

**Q.** With `O=C(COc1ccc(F)cc1)Nc1ccc2c(c1)CCC(=O)N2` as the molecule, how does the max activity read?
**A.** -4.48% [at 1.35 µM]

**Q.** With `Cc1cccc(C(=O)Nc2ccc(-c3nc(-c4ccccc4)co3)cc2)c1` as the molecule, how does the max activity read?
**A.** 70.1%

**Q.** Which max activity does the source give for `COc1ccc(-c2nc(Cn3nnc(-c4nc(-c5ccc(SC)cc5)no4)c3C)c(C)o2)cc1` here?
**A.** -6.45% [at 5 µM]

**Q.** Which max activity does the source give for `Cc1cccc(S(=O)(=O)N2CC[C@@H]3[C@H](CO)Nc4ccc(-c5ccccc5F)cc4[C@@H]32)c1` here?
**A.** 25.7% [at 10 µM]

**Q.** For `COc1ccccc1S(=O)(=O)N1CC[C@H]2[C@H](CO)Nc3ccc(-c4ccc(C#N)cc4)cc3[C@H]21`, which max activity is on record?
**A.** 23% [at 21 µM]

**Q.** Which max activity does the source give for `O=S(=O)(c1ccccc1F)N1CC[C@@H]2[C@H](CO)Nc3ccc(C4=CCCCC4)cc3[C@@H]21` here?
**A.** 7.48% [at 10 µM]

**Q.** With `O=S(=O)(c1ccccc1F)N1CC[C@@H]2[C@@H](CO)Nc3ccc(C4=CCCCC4)cc3[C@@H]21` as the molecule, how does the max activity read?
**A.** 37.4% [at 10 µM]

**Q.** With `O=S(=O)(c1ccccc1F)N1CC[C@H]2[C@H](CO)Nc3ccc(C4=CCCCC4)cc3[C@H]21` as the molecule, how does the max activity read?
**A.** 39.3% [at 10 µM]

**Q.** With `CC(=O)NCC(=O)N1CCC2(CC1)CC(c1ccccc1)C(=O)N2` (configuration not stated) as the molecule, how does the max activity read?
**A.** 28.8%

**Q.** Which max activity does the source give for `COc1ccc(NC(=O)Nc2ccc(-c3nc(-c4cc(C)ccc4C)co3)cc2)c(OC)c1` here?
**A.** 9.16% [at 5 µM]
